Experimental data from PubChem BioAssay (NCATS).
Results filed as inconclusive are left out. Activity calls are given as the source filed them. Calls come from the whole dose curve; as a rule, active = well fitted cell-killing curve with a large enough effect; inconclusive = small, poorly fitted or top-dose-only effect; inactive = flat fitted curve, though single readings scatter.

assay: Quantitative highthroughput screen to assess conditional lethalithy of NOMO1 cells grown in RPMI1640 with untreated serum (RPMI+s) (AID 1963876); settings: NOMO1 AML cells in RPMI+serum, CellTiter-Glo viability, 48 h; series mostly up to 45.8 µM; viability: at the top concentration; note: nearly all actives have a fitted effect of over 35% in size
From the text: Assay Provider: Jason Cantor Ph.D.
Department of Biochemistry
University of Wisconsin-Madison, Madison, WI, USA
Chemical screening studies have identified drug sensitivities across hundreds of cancer cell lines but most putative therapeutics fail to translate. Discovery and development of drug candidates in models that more accurately reflect nutrient levels in human blood is a major challenge. Here we performed high-throughput screens in conventional versus Human Plasma-Like Medium (HPLM) to identify compounds that were "missed" when screening using the artificial culture condition. Sets of conditional anticancer compounds spanned phases of clinical development and included non-oncology drugs were assessed. […] We also traced conditional phenotypes for several chemotherapeutics to availability of HPLM-specific metabolites and confirmed others for compounds whose reported targets are encoded by nonessential genes. Our findings establish generalizable strategies for exploiting conditional lethality in HPLM to reveal therapeutic candidates and mechanisms of action in cancer cells.
Described herein are the results of each viability screens against three cell lines: NOMO1 (an acute myeloid leukemia cell line); P12-Ichikawa (a T-cell acute lymphoblastic leukemia); and SEM (a B-cell ALL). Each assay was screened using 3 different cell culture media: homemade human plasma-Like medium with 10% dialyzed fetal bovine serum (HPLM+ds); RPMI1640 with 10% untreated FBS and 5mM glucose (RPMI+s); and RPMI1640 with 10% dialyzed fetal bovine serum and 5 mM glucose (RPMI+ds).
PROTOCOL TABLE (as described by Inglese J, Shamu CE and Guy RK. 2007)
SEQUENCE No. (e.g., 1, 2, 3, etc.); […] (e.g., Cells, Incubation, Reagent, etc.); VALUE and DESCRIPTION.
1; Cells; 5 uL; white, solid bottom 1536-well Greiner assay plate.
2; Compounds; 23 nL; Kalypsis pin tool (Wako USA) equipped with a 1536-well pin head to transfer to the assay plates.
3; Incubation; 48 hours; 37C incubation.
4; Reagent; 3 uL; CellTiter Glo (Promega).
5; Incubation; 5 min, room temperature
6; Detection; Luminescence, Viewlux PerkinElmer.
NOTES (numbers refer to Sequence numbers above)
1. Briefly, 5 ul of cell reagent was dispensed using a Multidrop Combi Dispenser. The NOMO1 and SEM cells were plated at 500 cells/well and the P12-Ichikawa line at 1000 cells/well.
2. After seeding the cells, 23 nL of MIPE 4.1 library compounds (in DMSO) were added to each plate using a Kalypsys 1536 Pintool dispenser. Bortezomib at final concentration of […] and DMSO were added to each plate as positive and negative controls respectively. For each screen, MIPE 4.1 compounds were added over an eleven-point concentration range […] in 3-fold dilutions.
3. Each plate was covered with a stainless steel gasketed lid to prevent evaporation and incubated for 48 hour at 37C, 95% relative humidity, and 5% CO2.
4-5. Three microliter CellTilter-GloTM luminescent substrate mix (Promega) reagent was added to the assay plate and incubated at room temperature for 5 min.
6. The luminescence signal was measured using a ViewLux (PerkinElmer) multiplate reader with a 2 second exposure time per plate. Data for each compound were normalized as percent viability such that measurements for DMSO and the empty well controls in each plate were defined as 100% and 0%, respectively.
Potency is the fitted concentration of half-maximal effect.

Row | Compound | viability | Potency
1 | COC[C@H]1OC(=O)c2coc3c2[C@@]1(C)C1=C(C3=O)C2CCC(=O)[C@@]2(C)C[C@H]1OC(C)=O (stereo not given in full) | 114% (inactive) | 
2 | O=C(O)C(=O)c1cn(Cc2ccccc2)c2ccc(-c3ccc(OC(F)(F)F)cc3)cc12 | 99.2% (inactive) | 
3 | CCN1C[C@]2(OC(=O)c3ccccc3NC(C)=O)CC[C@H](OC)[C@@]34[C@H]5CC6[C@@H](OC)C[C@](O)(C(C[C@@H]23)[C@@H]14)[C@@]5(O)[C@@H]6OC | 104% (inactive) | 
4 | C[C@]12CC[C@H]3[C@@H](CCC4=CC(=O)CC[C@@]43C)[C@H]1CC[C@H]2OC(=O)CCC1CCCC1 | 94.4% (inactive) | 
5 | CC1=C(O)C(=O)C=C2C1=CC=C1[C@@]2(C)CC[C@@]2(C)[C@@H]3C[C@](C)(C(=O)O)CC[C@]3(C)CC[C@]12C |  | 3.72 µM (active)
6 | CC(=O)O[C@@]12CO[C@H]1C[C@H](O)[C@@]1(C)C(=O)[C@H](O)C3=C(C)[C@@H](O)C[C@@](O)([C@@H](OC(=O)c4ccccc4)[C@@H]21)C3(C)C |  | 14.8 µM (active)
7 | C#CC1(O)CCC2C3CCC4=CC(=O)CCC4(C)C3CCC21C (stereo not given) | 97.6% (inactive) | 
8 | O=C1CC[C@@]2(O)[C@H]3Cc4ccc(O)c5c4[C@@]2(CCN3CC2CC2)[C@H]1O5 |  | 7.43 µM (active)
9 | Cc1ncc(OC[C@@]2(c3cccc(F)c3)C[C@H]2C(=O)Nc2ccc(F)cn2)c(C)n1 | 106% (inactive) | 
10 | Cc1sc2c(c1C)C(c1ccc(Cl)cc1)=N[C@@H](CC(=O)OC(C)(C)C)c1nnc(C)n1-2 |  | 0.526 µM (active)
11 | CC(C)(O)C=CC(=O)[C@](C)(O)[C@H]1[C@H](O)C[C@]2(C)[C@@H]3CC=C4[C@@H](C=C(O)C(=O)C4(C)C)[C@]3(C)C(=O)C[C@@]12C |  | 0.187 µM (active)
12 | C[C@]12Cc3cn[nH]c3C[C@@H]1CC[C@@H]1[C@H]2CC[C@@]2(C)[C@H]1CC[C@]2(C)O | 94.8% (inactive) | 
13 | COCC1(CO)C(=O)C2CCN1CC2 (stereo not given) |  | 20.9 µM (active)
14 | C#C[C@]1(O)C=C[C@@H]2[C@@H]3CCC4=CC(=O)CC[C@@H]4[C@H]3CC[C@@]21CC | 109% (inactive) | 
15 | CC(C)CC(N(C)C)C1(c2ccc(Cl)cc2)CCC1 (stereo not given) | 94.7% (inactive) | 
16 | C[C@]12CC[C@H]3[C@@H](CCC4=CC(=O)CC[C@@]43C)[C@H]1CC[C@H]2O | 106% (inactive) | 
17 | C[C@@]12OC(=O)[C@]1([C@@H](O)[C@@H]1C=CCCC1)NC(=O)[C@H]2CCCl |  | 0.235 µM (active)
18 | N[C@@H](Cc1ccc(N(CCCl)CCCl)cc1)C(=O)O |  | 10.5 µM (active)
19 | O=C(N[C@H]1CN2CCC1CC2)c1ccc(Cl)cc1 | 95.9% (inactive) | 
20 | C=C(C)[C@H]1Cc2c(ccc3c2O[C@@H]2COc4cc(OC)c(OC)cc4[C@@H]2C3=O)O1 |  | 5.26 µM (active)

Row | Compound | viability | Potency
21 | C=C[C@@H]1CN2CCC1C[C@@H]2[C@@H](O)c1ccnc2ccccc12 (stereo not given in full) | 102% (inactive) | 
22 | CC(C)C[C@H](CN)CC(=O)O | 96.2% (inactive) | 
23 | c1ccc(CCCN2CCN(CCOC(c3ccccc3)c3ccccc3)CC2)cc1 | 95.7% (inactive) | 
24 | CNCC(O)c1ccc(O)cc1 (stereo not given) | 103% (inactive) | 
25 | CC(C)(C)[C@]1(O)C[C@@H]2OC(=O)C[C@@]23C(=O)O[C@@H]2OC(=O)[C@H](O)C213 (stereo not given in full) | 99.1% (inactive) | 
26 | COc1ccc(C(=O)c2c(C)n(CCN3CCOCC3)c3cc(I)ccc23)cc1 |  | 0.935 µM (active)
27 | C[C@@H]1O[C@@H](O[C@@H]2C=C3CC[C@@H]4[C@@H](CC[C@]5(C)[C@H](c6ccc(=O)oc6)CC[C@@]45O)[C@@]3(C)CC2)[C@H](O)[C@H](O)[C@H]1O |  | 0.0662 µM (active)
28 | CC(C)N(CCNC(=O)CN1CCCC1=O)C(C)C | 100% (inactive) | 
29 | COC1(CS(=O)c2ccccc2)CCN(CCc2c[nH]c3ccc(F)cc23)CC1 (stereo not given) | 91.3% (inactive) | 
30 | NC1CC1c1ccccc1 (stereo not given) | 96.7% (inactive) | 
31 | Cc1c(C(=O)Nc2cccc(C(F)(F)F)c2)cc(-c2ccccc2)n1CCCN1CCOCC1 | 96.9% (inactive) | 
32 | C[C@H]([C@H](O)CCC(C)(C)O)[C@H]1CC[C@@]2(O)C3=CC(=O)[C@@H]4C[C@@H](O)[C@@H](O)C[C@]4(C)[C@@H]3CC[C@]12C | 96.2% (inactive) | 
33 | CC(C)[C@]12O[C@@H]1[C@@H]1O[C@]13[C@]1(O[C@H]1C[C@@H]1C4=C(CC[C@@]13C)C(=O)OC4)[C@H]2O |  | 0.0012 µM (active)
34 | Cn1cc(C2=C(c3cn(C4CCN(Cc5ccccn5)CC4)c4ccccc34)C(=O)NC2=O)c2ccccc21 | 111% (inactive) | 
35 | O=C1C=CC[C@@H]2[C@H]3CCCN4CCC[C@@H](CN12)[C@@H]34 | 107% (inactive) | 
36 | COc1ccc2c(c1)CN(C)CC2c1ccc(Cl)c(Cl)c1 (stereo not given) |  | 23.5 µM (active)
37 | CC(O)=C(C#N)C(=O)Nc1cc(Br)ccc1Br | 96.1% (inactive) | 
38 | O=P1(NCCCl)OCCCN1CCCl (stereo not given) | 93.4% (inactive) | 
39 | CC(C)(C)c1cc(C=C(C#N)C#N)cc(Br)c1O | 88.9% (inactive) | 
40 | O=c1[nH]c2ccccc2n1CCCN1CCC(n2c(=O)[nH]c3cc(Cl)ccc32)CC1 | 85.4% (inactive) | 
